PMC5540273 (PLoS ONE, 2017)
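Further: KINOMEscan kinase panel screen.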

The compounds below were run on NEK9. Details: concentration: 1 μM, replicates: in singlicate; n = 1.
`Cc1cccc(-c2nc(-c3ccc(S(C)(=O)=O)cc3)sc2-c2ccncc2)c1` was tested, and the “%Inh” value was 16%.
`Nc1nc(-c2ccc3c(N)n[nH]c3c2)cc(N2CCCC2)n1` [GSK2227430] was tested, and the “%Inh” value was 6%.
With `NCC(NC(=O)c1cc(-c2cn[nH]c2)c(-c2ccnc3[nH]ccc23)s1)c1ccccc1.O=C(O)C(F)(F)F.O=C(O)C(F)(F)F` (stereo not shown) [GSK1325775] the “%Inh” value was 10%.
In the case of `Cc1c(Cn2c(C)nn3c(=O)cc(N4CCOC(C)C4)nc23)cccc1C(F)(F)F` (stereo not shown) [GSK2344444], the “%Inh” value is reported as 14%.
In the case of `O=C(Nc1cccc(-c2nn3ncccc3c2-c2ccnc(Nc3cccc(C(F)(F)F)c3)n2)c1)c1c(F)cccc1F` [GSK299495], the “%Inh” value is reported as 0%.
With `N#Cc1c(N2CCOCC2)sc(-c2ccn[nH]2)c1-c1ccc(Cl)cc1` the “%Inh” value was 0%.
`CCc1nc(-c2cccc(C)c2)c(-c2ccnc(NCc3ccccc3)c2)s1` was tested, and the “%Inh” value was 0%.
For `Nc1nccc(-c2c(-c3ccc(F)cc3)ncn2C2CCN(CC(F)(F)F)CC2)n1` [SB-236560], the “%Inh” value was 20%.
In the case of `CC(=O)Nc1ccc(COc2ccc(Nc3ccnc4cc(-c5ccccn5)ccc34)cc2)cc1.Cl` [GW440148], the “%Inh” value is reported as 20%.
`O=C(NCCCN1CCOCC1)c1cccc(Nc2nccc(Nc3ccc(Oc4ccccc4)cc3)n2)c1` [GW663929] was tested, and the “%Inh” value was 28%.
For `COc1cc2c(cc1OCCN1CCN(C)CC1)ncc1c3ccc(C#N)cc3[nH]c21`, the “%Inh” value was 0%.
In the case of `COc1ccc(Nc2ncc(C#N)c(Nc3ccccc3C(N)=O)n2)cc1N1CCN(C)CC1.Cl` [GSK1558669], the “%Inh” value is reported as 98.2%.
With `Cn1ccc2ncnc(Oc3ccc(NC(=O)Nc4ccncc4)c(Cl)c3)c21` the “%Inh” value was 0%.
In the case of `COc1cc2c(cc1OC[C@@H](O)CO)ncc1c3ccc(C#N)cc3[nH]c21`, the “%Inh” value is reported as 0%.
With `Cc1cn2c(=O)cc(N3CCOCC3)nc2n1Cc1cccc(Cl)c1Cl` [GSK2334006] the “%Inh” value was 8%.
`Cn1cc(-c2ccc3c(c2)CCN3C(=O)Cc2ccccc2Cl)c2c(N)ncnc21` [GSK2608885] was tested, and the “%Inh” value was 33%.
In the case of `NS(=O)(=O)c1cccc(-c2ccc3nccc(-c4cccc(S(N)(=O)=O)c4)c3c2)c1` [GW867253], the “%Inh” value is reported as 0%.
With `Cl.Oc1cccc(Nc2ccnc3cc(-c4ccncc4)ccc23)c1` [GW494601] the “%Inh” value was 0%.
For `[2H]C([2H])(c1cccc(C(F)(F)F)c1C)n1ccn2c(=O)nc(N3CCOCC3)cc12` [GSK2336394], the “%Inh” value was 53%.
With `Cl.Nc1ncnc2occ(-c3ccc(NC(=O)Nc4cc(C(F)(F)F)ccc4F)cc3)c12` [SB-707548] the “%Inh” value was 76%.
With `O=C1NC(=O)C(N2CCc3ccccc32)=C1c1cccc(Cl)c1` [SB-408010] the “%Inh” value was 0%.
For `C[C@@H](Oc1cc(-n2cnc3ccc(NC(=O)NC(C)(C)C)cc32)sc1C(N)=O)c1ccccc1Cl` [GSK346294], the “%Inh” value was 16%.
`O=c1cc(N2CCOCC2)nc2n(Cc3cccc(Cl)c3Cl)c(C3CC3)nn12` [GSK2358994] was tested, and the “%Inh” value was 0%.
For `CSc1ccc(-c2cc3ncnc(SCC(=O)O)c3s2)cc1`, the “%Inh” value was 0%.
With `c1ccc(-c2n[nH]cc2-c2ccnc3ccccc23)nc1` [GW271431] the “%Inh” value was 58%.
In the case of `O=C(NCCNc1ccnc(Nc2ccc(F)cc2)n1)c1cc2ccccc2s1` [GSK1379874], the “%Inh” value is reported as 16%.
In the case of `Fc1ccc(-c2ncn(CCCN3CCOCC3)c2-c2cccnc2)cc1` [SB-211743], the “%Inh” value is reported as 0%.
`Cc1ccc(NC(=O)c2ccnc(N3CCN(C)CC3)c2)cc1-c1ccc(C(=O)NCC2CC2)cc1` [GW775604] was tested, and the “%Inh” value was 0%.
In the case of `CN1c2ccc(CNc3ccc(F)cc3)cc2-c2c(cnn2C)S1(=O)=O`, the “%Inh” value is reported as 0%.
For `CNc1ncnc2[nH]ncc12` [SKF-18355], the “%Inh” value was 0%.
With `COCCNC(=O)c1ccc(-c2cc(C(=O)NC3CC3)cc(F)c2C)cc1` [GW868318] the “%Inh” value was 0%.
With `CCc1ccnc(/C=C/c2n[nH]c3cc(Sc4ccccc4C(=O)NC)ccc23)c1` the “%Inh” value was 0%.
For `CC(C)Oc1ccc2c(-c3ccnc(Nc4ccc(N5CCN(C)CC5)cc4)n3)cnn2n1` [GW696155], the “%Inh” value was 92.9%.
`c1ccc(-c2cc(-c3c[nH]nc3-c3ccccn3)ccn2)cc1` [GW576604] was tested, and the “%Inh” value was 17%.
For `Fc1ccc(-c2ncn(CCCN3CCOCC3)c2-c2ccccn2)cc1` [SB-211742], the “%Inh” value was 0%.

Each compound was assayed on T1, NIK. Details: concentration: 1 μM, replicates: in singlicate; n = 1.
T1 construct: gene MAP3K14
With `Cc1cccc(-c2nc(-c3ccc(S(C)(=O)=O)cc3)sc2-c2ccncc2)c1` the “%Inh” value was 0%.
In the case of `Nc1nc(-c2ccc3c(N)n[nH]c3c2)cc(N2CCCC2)n1` [GSK2227430], the “%Inh” value is reported as 0%.
With `NCC(NC(=O)c1cc(-c2cn[nH]c2)c(-c2ccnc3[nH]ccc23)s1)c1ccccc1.O=C(O)C(F)(F)F.O=C(O)C(F)(F)F` (stereo not shown) [GSK1325775] the “%Inh” value was 28%.
`Cc1c(Cn2c(C)nn3c(=O)cc(N4CCOC(C)C4)nc23)cccc1C(F)(F)F` (stereo not shown) [GSK2344444] was tested, and the “%Inh” value was 12%.
For `O=C(Nc1cccc(-c2nn3ncccc3c2-c2ccnc(Nc3cccc(C(F)(F)F)c3)n2)c1)c1c(F)cccc1F` [GSK299495], the “%Inh” value was 0%.
In the case of `N#Cc1c(N2CCOCC2)sc(-c2ccn[nH]2)c1-c1ccc(Cl)cc1`, the “%Inh” value is reported as 8%.
For `CCc1nc(-c2cccc(C)c2)c(-c2ccnc(NCc3ccccc3)c2)s1`, the “%Inh” value was 0%.
In the case of `Nc1nccc(-c2c(-c3ccc(F)cc3)ncn2C2CCN(CC(F)(F)F)CC2)n1` [SB-236560], the “%Inh” value is reported as 13%.
`CC(=O)Nc1ccc(COc2ccc(Nc3ccnc4cc(-c5ccccn5)ccc34)cc2)cc1.Cl` [GW440148] was tested, and the “%Inh” value was 0%.
`O=C(NCCCN1CCOCC1)c1cccc(Nc2nccc(Nc3ccc(Oc4ccccc4)cc3)n2)c1` [GW663929] was tested, and the “%Inh” value was 3%.
In the case of `COc1cc2c(cc1OCCN1CCN(C)CC1)ncc1c3ccc(C#N)cc3[nH]c21`, the “%Inh” value is reported as 76%.
For `COc1ccc(Nc2ncc(C#N)c(Nc3ccccc3C(N)=O)n2)cc1N1CCN(C)CC1.Cl` [GSK1558669], the “%Inh” value was 96.6%.
In the case of `Cn1ccc2ncnc(Oc3ccc(NC(=O)Nc4ccncc4)c(Cl)c3)c21`, the “%Inh” value is reported as 0%.
`COc1cc2c(cc1OC[C@@H](O)CO)ncc1c3ccc(C#N)cc3[nH]c21` was tested, and the “%Inh” value was 60%.
`Cc1cn2c(=O)cc(N3CCOCC3)nc2n1Cc1cccc(Cl)c1Cl` [GSK2334006] was tested, and the “%Inh” value was 0%.
With `Cn1cc(-c2ccc3c(c2)CCN3C(=O)Cc2ccccc2Cl)c2c(N)ncnc21` [GSK2608885] the “%Inh” value was 8%.
In the case of `NS(=O)(=O)c1cccc(-c2ccc3nccc(-c4cccc(S(N)(=O)=O)c4)c3c2)c1` [GW867253], the “%Inh” value is reported as 32%.
`Cl.Oc1cccc(Nc2ccnc3cc(-c4ccncc4)ccc23)c1` [GW494601] was tested, and the “%Inh” value was 30%.
In the case of `[2H]C([2H])(c1cccc(C(F)(F)F)c1C)n1ccn2c(=O)nc(N3CCOCC3)cc12` [GSK2336394], the “%Inh” value is reported as 0%.
For `Cl.Nc1ncnc2occ(-c3ccc(NC(=O)Nc4cc(C(F)(F)F)ccc4F)cc3)c12` [SB-707548], the “%Inh” value was 36%.
In the case of `O=C1NC(=O)C(N2CCc3ccccc32)=C1c1cccc(Cl)c1` [SB-408010], the “%Inh” value is reported as 0%.
With `C[C@@H](Oc1cc(-n2cnc3ccc(NC(=O)NC(C)(C)C)cc32)sc1C(N)=O)c1ccccc1Cl` [GSK346294] the “%Inh” value was 21%.
With `O=c1cc(N2CCOCC2)nc2n(Cc3cccc(Cl)c3Cl)c(C3CC3)nn12` [GSK2358994] the “%Inh” value was 0%.
In the case of `CSc1ccc(-c2cc3ncnc(SCC(=O)O)c3s2)cc1`, the “%Inh” value is reported as 0%.
In the case of `c1ccc(-c2n[nH]cc2-c2ccnc3ccccc23)nc1` [GW271431], the “%Inh” value is reported as 4%.
In the case of `O=C(NCCNc1ccnc(Nc2ccc(F)cc2)n1)c1cc2ccccc2s1` [GSK1379874], the “%Inh” value is reported as 0%.
With `Fc1ccc(-c2ncn(CCCN3CCOCC3)c2-c2cccnc2)cc1` [SB-211743] the “%Inh” value was 41%.
In the case of `Cc1ccc(NC(=O)c2ccnc(N3CCN(C)CC3)c2)cc1-c1ccc(C(=O)NCC2CC2)cc1` [GW775604], the “%Inh” value is reported as 4%.
`CN1c2ccc(CNc3ccc(F)cc3)cc2-c2c(cnn2C)S1(=O)=O` was tested, and the “%Inh” value was 0%.
`CNc1ncnc2[nH]ncc12` [SKF-18355] was tested, and the “%Inh” value was 31%.
`COCCNC(=O)c1ccc(-c2cc(C(=O)NC3CC3)cc(F)c2C)cc1` [GW868318] was tested, and the “%Inh” value was 48%.
In the case of `CCc1ccnc(/C=C/c2n[nH]c3cc(Sc4ccccc4C(=O)NC)ccc23)c1`, the “%Inh” value is reported as 0%.
With `CC(C)Oc1ccc2c(-c3ccnc(Nc4ccc(N5CCN(C)CC5)cc4)n3)cnn2n1` [GW696155] the “%Inh” value was 21%.
In the case of `c1ccc(-c2cc(-c3c[nH]nc3-c3ccccn3)ccn2)cc1` [GW576604], the “%Inh” value is reported as 24%.
`Fc1ccc(-c2ncn(CCCN3CCOCC3)c2-c2ccccn2)cc1` [SB-211742] was tested, and the “%Inh” value was 0%.
